From PubChem BioAssay
FLuc modulator – firefly luciferase modulation, counter-screen for miR-21 project; P08659; purified FLuc, Km substrates, luminescence inhibition; Potency, µM (series often up to 57.5 µM), inactives show at the top dose activity change, negative = inhibition, most hits filed as inhibitors; actives 6.9% (n = 360,000); AID 588342;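 note: plate controls were vehicle for no effect and reference inhibitor for full effect; nearly all actives have a fitted effect of over 55% in size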
Target sequence (P08659 whole entry, looked up): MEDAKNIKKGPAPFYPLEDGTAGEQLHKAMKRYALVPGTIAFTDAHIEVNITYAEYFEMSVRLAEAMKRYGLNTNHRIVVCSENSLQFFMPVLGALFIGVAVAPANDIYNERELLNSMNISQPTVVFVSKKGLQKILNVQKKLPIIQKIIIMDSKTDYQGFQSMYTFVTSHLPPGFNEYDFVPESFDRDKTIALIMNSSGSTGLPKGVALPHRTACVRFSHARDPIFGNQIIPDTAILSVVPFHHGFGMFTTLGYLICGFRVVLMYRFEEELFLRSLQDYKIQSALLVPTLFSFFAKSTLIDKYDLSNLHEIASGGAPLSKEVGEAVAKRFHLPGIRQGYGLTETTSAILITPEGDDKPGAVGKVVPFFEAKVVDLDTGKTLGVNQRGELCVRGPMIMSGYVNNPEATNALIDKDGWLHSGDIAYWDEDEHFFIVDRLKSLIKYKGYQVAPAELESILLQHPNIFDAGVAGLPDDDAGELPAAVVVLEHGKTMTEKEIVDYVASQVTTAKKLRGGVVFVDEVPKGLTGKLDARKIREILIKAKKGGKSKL
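Purified P. pyralis luciferase (10nM final) with 10uM D-luciferin and 10uM ATP (Km levels) in 50mM Tris acetate pH 7.5, 10mM Mg acetate, 0.01% Tween-20, 0.05% BSA; qHTS 6-point titration, ~60 µM downward; luminescence read.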
KinaseGlo FLuc – counter-screen: inhibitors of Kinase-Glo firefly luciferase; Q27757; actives 0.28% (n = 200,000); Potency, µM (series often up to 38.3 µM), for inactives: at the highest dose activity change, negative = inhibition, most hits filed as inhibitors; Kinase-Glo luciferase, ATP luminescence, 8 min; note: % is set by controls: 0 for no effect and ±100 for the full control effect; nearly all actives have a fitted effect of over 60% in size
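Inhibition of Kinase-Glo luciferase light generation was assessed at 10 uM ATP in pH 7.2 imidazole buffer, with luminescence measured after eight minutes at ambient temperature.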
Rab9 promoter act – activators of Rab9 promoter. Huh7 Rab9 promoter-luciferase reporter, luminescence, 24 h. Potency, µM (highest dose often 9.22 µM), for inactives: top-dose activation, negative = inhibition, actives largely listed as activators. actives 2.8% (n = 320,000); note: % of control where 0% means no effect; nearly all actives have a fitted effect of over 60% in size
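Cell-based reporter: Huh7 stable for Rab9 promoter-driven luciferase, plated in reduced-serum medium with 10% FBS at 1500 cells/well, compound-treated 24 h at 37 °C, luminescence read after 10 min reagent.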
ELG1 genotoxic – inducers of genotoxicity in HEK293T ELG1-luciferase cells. HEK293T ELG1-luciferase reporter, luminescence, 16 h. actives 1.3% (n = 330,000). Potency, µM (titrated, usually from 46 µM), inactives show at the highest dose activity change, positive = activation, usual class: activators; note: % of control where 0% means no effect; nearly all actives have a fitted effect of over 60% in size
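Reporter readout depends on ELG1 protein level, which increases with genetic stress. After 16 hr compound exposure at 37 °C, luciferase activity was quantified using ONE-Glo.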
NPC1 prom act – activators of NPC1 promoter; Huh7 NPC1 promoter luciferase reporter, 24 h; Potency, µM (doses to about 9.22 µM), without a hit: top-dose activation, usual class: activators; actives 2.4% (n = 320,000); AID 485313; note: % of control where 0% means no effect; nearly all actives have a fitted effect of over 60% in size
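Readout is luciferase luminescence, reflecting NPC1 promoter activation in stably transfected Huh7 cells after 24 h compound exposure at 37 °C in reduced-serum medium with 10% FBS.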
SMN2 splice up – enhancers of SMN2 splice variant expression. actives 2.8% (n = 210,000). HEK293 SMN2-luciferase splicing reporter, luminescence, 30-36 h. Potency, µM (top dose mostly 46.1 µM), without a hit: top-dose activity change, positive = activation, usual class: activators. AID 1458; note: % of control where 0% means no effect; nearly all actives have a fitted effect of over 55% in size
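HEK293 cells carry an SMN2 minigene-luciferase reporter in which exon 7 inclusion puts luciferase in frame. Cells were seeded at 2000 cells/well, attached for 10-12 hours, then exposed to compounds for 30-36 hours at 37C before ONE-Glo luminescence.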
* = called active by the depositor; ? = inconclusive; · = no result given; [ ] = another dose, or the depositor's remark. Sampled rows, rich in hits. Any-hit rate of the full collection: about 7.3%. Calls come from the whole dose curve; as a rule, active = well fitted curve in the direction sought with a large enough effect; inconclusive = small, poorly fitted or top-dose-only effect, or another doubt; inactive = no such curve, though single readings can be large; an effect the other way counts as inactive or inconclusive. Potency is the fitted concentration of half-maximal effect.

SMILES	FLuc modulator	KinaseGlo FLuc	Rab9 promoter act	ELG1 genotoxic	NPC1 prom act	SMN2 splice up
COc1ccccc1OCC(=O)Nc1cccc(N(C)S(C)(=O)=O)c1	17µM*	-3%	0%	2%	12%	14%
Cc1ccccc1OCCOc1cccc(/C=N/NC(=O)Cc2nnc(N)s2)c1	?	1%	0.45µM*	-1%	1.6µM*	5µM*
Cc1cc(/C=C(\C#N)C(=O)NC2CC2)c(C)[nH]1	12µM*	-12%	3.2µM*	?	4µM*	11µM*
COc1ccc(NC(=O)CN2CCCCC2)c([N+](=O)[O-])c1	?	3%	11%	7%	24%	29%
COc1ccc(S(=O)(=O)c2c(Nc3ccccc3F)sc(C(=O)c3cccc(OC)c3)c2N)cc1	-2%	·	·	·	·	·
Cc1ccc(/C=N/Nc2nnc(Cl)c3ccccc23)cc1	0.6µM*	?	?	2.3µM*	?	4.5µM*
Cc1cccc(OCCN2C(=O)c3ccccc3C2=O)c1	24µM*	-2%	3.5µM*	?	27%	19%
O=C(COc1ccc(Br)cc1Br)NC(=S)N1CCCc2ccccc21	17µM*	2%	20%	23µM*	-1%	3%
O=C1CC(c2ccccc2)Cc2[nH]c(=O)c(-c3nc(-c4cccc(Cl)c4)cs3)cc21 (stereo not given)	-1%	·	·	·	·	-11%
O=C(Nc1cccc2ccccc12)c1cnccn1	?	-1%	4%	21µM*	-2%	?
CC(C)COc1cccc(-c2cc(C(=O)Nc3ccon3)c3ccccc3n2)c1	?	·	0%	-19%	-2%	·
COc1cc(N=c2c([N+](=O)[O-])nn(-c3ccc4c(c3)OCCO4)n2O)cc(OC)c1	?	0%	?	15%	29%	13µM*
Cc1cccc(NC(=O)c2ccc(NC(=O)c3ccccc3Br)cc2)c1	-17%	·	-1%	-15%	2%	·
Cc1ccc(C(=O)CSc2ccc(-c3ccncc3)nn2)cc1	-3%	-3%	-10%	-7%	-13%	-10%
CCC(=O)N1N=C(c2ccc(C)o2)CC1c1ccc(N(C)C)cc1 (stereo not given)	?	1%	20%	12%	13%	27%
N#C/C(=C\c1c[nH]c2ccccc12)C(=O)NC1CC1	7.6µM*	·	?	?	3.5µM*	·
N#Cc1sc2nc3c(cc2c1N)CCCC3	13µM*	0%	-4%	16%	14%	-9%
COc1ccc(-n2c(-c3ccccc3F)nc3c(cnn3-c3ccc(C)cc3)c2=O)cc1	-8%	·	·	·	·	-5%
CC(=O)NC(=S)Nc1ccc(NC(=S)NC(=O)c2cccs2)cc1	3%	·	-5%	-9%	-1%	·
NS(=O)(=O)c1ccc(NC2=CC(=O)C(=O)c3ccccc32)cc1	-8%	·	3%	-17%	2%	·
Cc1ccc(OCCSc2nc(N)cc(N)n2)cc1	24µM*	10%	1.8µM*	?	3.2µM*	·
Cc1cc(=O)[nH]c2nnc(SCC(=O)Nc3ccc(F)cc3F)n12	-4%	·	·	·	·	·
O=S(=O)(Nc1ccc(-c2nc3cccnc3s2)cc1)c1cc(F)ccc1F	?	·	?	?	4%	·
CCOC(=O)/C(C#N)=C/c1cc(C)n(-c2ccccc2)c1C	0.54µM*	-6%	0.56µM*	0.65µM*	3.2µM*	-73%
CC(C)[C@@H](CC(=O)N[C@@H]1CCCC[C@H]1C(=O)N[C@H](CC(=O)N[C@@H](CCC(=O)O)CC(=O)O)Cc1ccccc1)NC(=O)C[C@H](Cc1ccccc1)NC(=O)[C@@H]1CNCC[C@H]1N	·	2%	·	·	·	-15%
SMILES	FLuc modulator	KinaseGlo FLuc	Rab9 promoter act	ELG1 genotoxic	NPC1 prom act	SMN2 splice up
COc1ccc(CC(=O)O/N=C(\N)c2ccc(C)cc2)cc1	17µM*	·	?	15%	?	·
COc1ccccc1N1CCN(C(=O)c2cc3c(s2)CCC3)CC1	-3%	0%	0%	-2%	1%	-15%
CCCCC[C@H](O)/C=C/C=C\C=C\C=C\[C@@H](O)[C@@H](O)CCCC(=O)O	·	3%	·	·	·	-3%
CCOc1ccc(C(=O)Nc2cc(NC(=O)c3ccc(OCC)c(Cl)c3)cc(C(=O)O)c2)cc1Cl	-20%	1%	-7%	-1%	-4%	9%
COc1cc(NC(=O)c2cc(Cl)c(OC)c(Cl)c2)ccc1NC(=O)c1cc2ccccc2o1	0%	·	·	·	·	-3%
Cc1ccc(/C=C2/Sc3ccc(C(=O)N4CCN(c5ccccn5)CC4)cc3NC2=O)cc1	13µM*	·	-2%	-4%	-5%	·
Cc1ccc(-n2nc(C)c3c(C(F)(F)F)cc(-c4cccnc4)nc32)cc1C	0%	·	·	·	·	7%
C/C(=N\NC(=O)c1c(Br)c(C)nn1C)c1cccc(NC(=O)c2ccccc2F)c1	?	1%	0%	0%	2%	9%
NS(=O)(=O)c1ccc(N/C=C\C(=O)c2ccc(F)cc2)cc1	15µM*	-5%	3.5µM*	?	4µM*	13µM*
CC(C)C(=O)Nc1cccc(NC(=S)NC(=O)c2cccs2)c1	-16%	·	2.8µM*	19%	2.8µM*	·
Clc1ccc(OCCSc2ncccn2)c(Br)c1	2.1µM*	-3%	0.71µM*	2.1µM*	1.4µM*	13µM*
CC(C)c1ccc(NC(=S)NN2CCOCC2)cc1	?	-1%	?	17%	?	22µM*
C/C(=N/NS(=O)(=O)c1ccc(Br)cc1)c1ccc(NC(=O)c2ccc(C)o2)cc1	24µM*	-2%	7%	-1%	2%	14%
Nc1nc(N2CCN(C(=O)c3ccco3)CC2)nc2ccccc12	19µM*	1%	?	13%	27%	13µM*
COc1cccc(-c2ccc(SCc3ccccn3)nn2)c1	11µM*	-16%	2.8µM*	?	3.5µM*	11µM*
CCc1ccc2nc(N3CCN(C(=O)C(C)(C)C)CC3)sc2c1	15µM*	·	22%	0%	27%	·
COc1cc(-c2noc(-c3cc(C(C)C)[nH]n3)n2)cc(OC)c1OC	-2%	·	·	·	·	·
COc1cc(C)c2c(=O)cc(-c3ccccc3)oc2c1	·	-9%	·	·	·	11µM*
Cc1cc(C(=O)COc2ncnc3sccc23)c(C)n1C	17µM*	3%	?	18µM*	?	11µM*
CCCCc1nc2c(c3c1C[C@H](C)OC3)CN(C(=O)Cc1cccs1)CC2	·	-3%[7.66 µM]	·	·	·	-5%[9.22 µM]
CCN1CCN(Cc2ccc(NC(=O)c3cc(NC(=O)c4ccno4)cc(OC)c3)cc2C(F)(F)F)CC1	-3%	·	-6%	-3%	-3%	·
Cc1ccc(N2CC(C(=O)Nc3ccc(Br)cc3)CC2=O)cc1 (stereo not given)	-3%	·	·	·	·	·
CSc1ccc(CNC(=O)CCc2c(C)nn(-c3ccc(N4CCCC4)nn3)c2C)cc1	-9%	·	·	·	·	·
O=C(NCc1ccco1)c1ccc(Cn2c(SCc3ccccc3)nc3cccnc32)cc1	6.7µM*	·	·	·	·	·
CCCC(=O)Nc1cccc(-c2nc3ncccc3o2)c1	6%	·	·	·	·	3.5µM*
CC(=O)Nc1cccc(C(=O)NCCc2ccco2)c1	?	·	?	23µM*	?	·
O=C(/C=C/c1cccs1)N1CCN(c2ccccc2)CC1	?	0%	?	7%	8%	-4%
Cc1ccc(-c2nc(-c3ccccn3)no2)cc1	0.085µM*	3.2µM*	0.0002µM*	-7%	-28%	·
CCOC(=O)Nc1nc2ccccc2s1	6.7µM*	-9%	3.5µM*	3.7µM*	3.2µM*	?
